From the supplement of paper PMC3334620
In all, about 33,000 sequences were measured (“E-score (-0.5 to 0.5)”: median about -0.035, highest 2% from about 0.35 on). The list comes from a sample in which the highest values are over-represented; it also holds similar and randomly drawn sequences.

biological target: T1, Pdr3 (UniProt P33200); experiment: PBM E-score (8-mer binding enrichment) (E-score (-0.5 to 0.5)); higher = stronger / more preferred TF binding; conditions: protein concentration: 200 nM; construct: GST-full length
T1 sequence: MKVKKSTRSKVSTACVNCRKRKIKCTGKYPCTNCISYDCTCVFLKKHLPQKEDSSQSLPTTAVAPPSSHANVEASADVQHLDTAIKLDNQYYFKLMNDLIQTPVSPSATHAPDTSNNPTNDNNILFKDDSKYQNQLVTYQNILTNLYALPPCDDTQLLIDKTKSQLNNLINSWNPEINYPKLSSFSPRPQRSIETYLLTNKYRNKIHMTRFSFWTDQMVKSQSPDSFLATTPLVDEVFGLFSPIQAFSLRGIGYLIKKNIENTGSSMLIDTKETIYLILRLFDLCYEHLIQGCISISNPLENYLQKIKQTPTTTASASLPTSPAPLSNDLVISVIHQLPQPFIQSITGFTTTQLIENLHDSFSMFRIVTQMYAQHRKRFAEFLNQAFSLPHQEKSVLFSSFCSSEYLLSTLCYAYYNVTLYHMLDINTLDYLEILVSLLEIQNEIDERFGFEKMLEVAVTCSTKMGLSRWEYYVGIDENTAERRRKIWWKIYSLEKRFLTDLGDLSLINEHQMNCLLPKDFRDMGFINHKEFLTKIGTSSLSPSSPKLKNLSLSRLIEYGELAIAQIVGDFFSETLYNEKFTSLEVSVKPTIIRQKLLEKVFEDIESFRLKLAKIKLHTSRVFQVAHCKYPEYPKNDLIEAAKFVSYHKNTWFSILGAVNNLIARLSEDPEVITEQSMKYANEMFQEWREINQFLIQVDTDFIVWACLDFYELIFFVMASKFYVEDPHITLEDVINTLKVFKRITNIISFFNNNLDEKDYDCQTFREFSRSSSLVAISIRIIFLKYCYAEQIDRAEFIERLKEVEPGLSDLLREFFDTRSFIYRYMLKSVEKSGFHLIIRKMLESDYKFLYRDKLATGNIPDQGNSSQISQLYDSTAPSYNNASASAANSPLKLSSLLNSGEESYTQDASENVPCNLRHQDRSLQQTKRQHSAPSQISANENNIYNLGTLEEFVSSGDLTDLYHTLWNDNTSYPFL
How it was run: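 Detection of bound protein used fluorescent anti-GST, with scans normalised by masliner. The proteins were GST-tagged yeast transcription factors applied at about 100-200 nM to universal all-10-mer Agilent arrays made double-stranded by primer extension. Each ungapped eight-base word, pooled with its reverse complement, was scored with an E-score from the Universal PBM Analysis Suite.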

Sequence	PBM E-score
GCGACGGA	0.374
CGGATATA	0.346
GCCACGTA	-0.208
ACGCCGCA	0.181
GCGGAAGC	0.347
CCTCCGCC	0.169
ACGGAACT	0.48
AATCCGTA	0.165
CCTTGACA	-0.209
ATTGCGAA	-0.0818
CCTGGTCA	-0.169
ATATCTGC	-0.044
GGGCGGAA	0.414
CCATACCC	0.0565
CCCCCGGA	0.311
ACTCCCCG	0.306
ATAATCAT	0.0794
TGCCGTAA	-0.187
CCTCTAGC	-0.247
ATCTTCCG	0.376
CTGGAAAA	0.144
CTGCGGTA	-0.0102
CGGTTCCC	0.153
CAAGGTAC	-0.25
GCCGGGGA	0.2
AACGGTAG	0.0653

Sequence	PBM E-score
ACACGGAT	0.302
AGGGAACT	0.0568
AGAGCTCG	0.0679
GTAACCGA	0.0824
TCGTACGA	-0.293
GAGCCGGA	0.362
AACCCGGC	0.289
CGCGGACG	0.342
AAGCCGCC	0.0806
AACGGATA	0.417
AGGAGAAT	-0.00643
GACCTATA	0.0796
CAACCGCA	0.0919
GCGGCGGA	0.404
AGCCGCGC	0.236
ACATAGAT	-0.085
GGATTCCC	0.231
ACCAAATA	0.0784
CGGATCAA	0.356
ATACTCGC	0.162
TATCGGCA	0.101
CGTGATTA	0.0343
CTGCGGAA	0.357
GGGCCGGA	0.318
ACAGTGAC	0.0756
ATGAGAAG	-0.162

Sequence	PBM E-score
AGTATTGC	-0.0115
CGCTATCA	0.0421
ACTTCCGG	0.42
CTCCCCGC	0.34
CCAGCCTA	-0.182
CATGTTTA	-0.0824
CGATTCCG	0.466
CACTTACG	0.121
GGTCAAAC	0.0507
AACTCCTG	-0.193
ACCCTCCC	0.299
CGGATCCC	0.374
AGGAAGGC	-0.185
GGCTCGGA	0.338
GGGAATCA	0.0382
AGGCCGGC	0.291
CTAGGACA	-0.0782
CCTACTCG	0.101
CGGAAATC	0.407
CTCCGCGC	0.368
AGCGAGCA	-0.189
CGCGCTCC	0.308
ACCGGAGG	0.281
GACTCACC	-0.126
GGTATTCA	0.0285
CCCCGGGC	0.33

Sequence	PBM E-score
AATCCGCG	0.388
ACCGGCGA	0.281
GTGACGGA	0.31
CTTGGAGC	-0.207
GTTGATCA	0.0338
CGAACTCC	0.132
GGCGGTAA	0.326
AATTCCAA	-0.0365
AGTGTTCG	-0.0373
GTTGTGAA	-0.142
CTAGAAGC	-0.166
GCGGCCGC	0.35
GGTTCCAA	0.273
ATCGGAAA	0.407
AGTTCCAG	-0.0101
AGACGGAA	0.422
TCCCGGAA	0.463
AGCCTTTA	-0.193
GCGTGTCC	0.201
GATCCGCA	0.319
GTCACGGA	0.415
CTCTCTGC	-0.0361
ACCGGGTC	0.184
GCGGGACC	0.323
ATCTTAGC	-0.2
TCAGTAAA	-0.00839

Sequence	PBM E-score
CGAGCTGA	0.143
CCTCCCGA	0.103
CCCAACTC	0.16
ATCCCGGG	0.455
GGTATTAC	0.225
ATAAGGTG	-0.0163
ATCCCGAA	0.308
CGCCGGCA	0.339
CACAGAGG	-0.0837
ACGGAATG	0.432
ATTCCGTA	0.417
CGGAAAGA	0.428
GCCCGGAC	0.282
CGAACGAA	0.0784
CGGGCCCA	0.0442
GCTAGAGC	-0.272
AGGATGCA	-0.117
GCTCGGTA	0.123
CCAAGAGG	-0.122
GATCCGAA	0.365
AACCGGGG	0.199
AATATTTG	0.0496
ACCCATGC	-0.0401
AACGTCAA	-0.146
ACGTCTCG	-0.0164
GCGCGCGA	0.308

Sequence	PBM E-score
CAATAGAG	-0.166
TAATGATA	0.132
GAGCGGTA	0.0552
AGATTCCT	-0.088
GAGTTGGC	0.115
AGAACGGA	0.316
ACGGACCC	0.344
ACCCGGGG	0.357
CGGATACA	0.364
ACTTCCAA	-0.127
AGGGGAAC	-0.0871
AAGAAATC	-0.104
GAACGGCA	0.256
AATCCTAG	-0.108
AGGAAGAG	-0.0084
CTCCGCGA	0.258
ATTTTCCC	0.151
CGGAGCAC	0.297
CTCTCGAA	-0.197
CGGAAACG	0.396
TCCGCAGA	0.258
ATGCCGGC	0.341
GACCCGGC	0.294
AGGAACGA	-0.1
CCGGAATC	0.471
CAGGAAAC	-0.0475

Sequence	PBM E-score
AGCATTTG	-0.0766
ACGGAGCC	0.305
ACCGGCGG	0.256
ATGGATAC	-0.0299
TATCTTAA	-0.0962
CGCCGGAC	0.316
CATCCCGG	0.431
AAGGGTCC	0.205
GTAACGGA	0.397
CGGGATGC	0.311
CACCGGAA	0.46
CCGGCCGA	0.372
ATGCGCTG	-0.0256
AACCGGAT	0.316
CCGCCCCG	0.435
ATCGGACA	0.221
CGGTACCC	-0.0572
GCAGCCAC	0.0849
ACCGTTGG	0.0171
CCGGGCCG	0.399
